# Tg IFNy HTS: T. gondii growth inhibition with IFN-gamma, primary screen, cell-based; Toxoplasma gondii growth in IFN-gamma-treated host cells; stronger effect = lower value; activity change, negative = inhibition, % (no concentration beside the values); hit rate 3.8% among 69,000; AID 1259416, 2018; in the data active = activity change below about -70%, passing the limit was not always enough;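 note: host cells are HeLa cells infected with Toxoplasma gondii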
# Numbers without * were called inactive; i = inactive; ! = a repeat was not active. This excerpt belongs to a sample that is enriched for hits.
SMILES,Tg IFNy HTS
Cc1nc(-c2cccc(F)c2)sc1CCNC(=O)C(=O)Nc1ccc2c(c1)OCCO2,-33.6
CN1Cc2ccccc2C2(CCN(Cc3cnn(C)c3)CC2)C1,5.0
COc1ccc(CCC(=O)N2CCC3(CC2)Nc2ccc(Cl)cc2-n2cccc23)cc1,-97.1*
Cn1ccnc1CN(CC1CCC(N)CC1)C1CC1 (stereo not given),-5.1
Cc1ccc(Nc2nc(C(=O)NCCC(C)C)nc3ccccc23)cc1,-87.2*
CCc1ccc(C(=O)N2CCC3(CC2)Nc2cc(OC)ccc2-n2cccc23)cc1,15.7
Cc1csc(NC(=O)CN2CCC(c3ccc(F)cc3)CC2)n1,8.9
CCOc1cccc(C2c3[nH]c4ccccc4c3CCN2C(=O)c2cccc(C)c2)c1 (stereo not given),-112.5*
CNS(=O)(=O)c1ccc(F)c(C(=O)NCc2cc(N(C)C)nc(-c3cccnc3)n2)c1,-13.3
COc1cccc2cc(-c3ccccc3)c(=O)oc12,228.8
CC1=C(C(=O)NCCCN2CCC(N3CCCCC3)CC2)C2(CCCCC2)OC1=O,18.0
CC1c2ccsc2CCN1Cc1ccccc1-n1cccn1 (stereo not given),-14.9
CC(C)CN1C[C@@H]2[C@@H](C1)C(=O)NC21CCN(C(=O)Nc2ccc(Cl)cc2)CC1,-109.0*
O=C(c1cc2cccnc2n(Cc2ccc(F)cc2)c1=O)N(Cc1ccccc1)c1ccccc1,-28.7
COCCN1Cc2ccnn2CC(COCc2cccnc2)C1 (stereo not given),1.2
CC(C)Cc1cc(C(=O)Nc2nc(-c3ccc(OC(C)C)cc3)cs2)nc(=O)[nH]1,23.8
COc1cc(C)c(-c2ccc(Cn3ccnc3)cn2)c(C)c1,29.0
O=Nc1c(-c2c(O)[nH]c3ccccc23)[nH]c2ccccc12,-84.5*
Cc1cccc(NC(=O)Cn2ncc3c(N4CCN(c5ccccn5)CC4)ncnc32)c1,87.5
Cc1cccc(CN(Cc2ccccc2)C(=O)c2c(C)nc3c(C)cccn23)n1,-2.8
Cc1ncnc2c1CCN(C(=O)N1CCOCC1)CC2,-1.7
CC(C)N1c2ccccc2C(c2ccc(F)cc2)C1/C=C/C(O)CC(O)CC(=O)O (stereo not given),-62.2
Cc1nnsc1-c1nc(-c2ccc(Cl)s2)cs1,-84.9*
COc1ccc(OS(=O)(=O)c2sc3ccc(Cl)cc3c2C)cc1,-104.0*
COC(=O)c1cc(C)nc2c1c(=O)n(Cc1nc(-c3ccc(OC(C)C)cc3)oc1C)c(=O)n2C,13.1
SMILES,Tg IFNy HTS
Cc1cc(C)cc(NC(=O)C(=O)NCCc2sc(-c3ccc(Cl)cc3)nc2C)c1,-39.7
COCc1nc(N2CC(Oc3c(C)cccc3C)C2)c2cnn(C)c2n1,43.4
COc1ccc(CN2C[C@@H]3CCCN3C[C@@H]2CCSC)cc1CN1CCOCC1,-7.0
CC(C)c1nccc(CN(C)Cc2cnn(-c3ccccc3)c2)n1,-0.7
Cc1oc(-c2ccc3ccccc3c2)nc1CN1CCN(S(N)(=O)=O)CC1,36.2
CSc1ccc(C2c3[nH]c4ccccc4c3CCN2C(=O)c2ccccc2)cc1 (stereo not given),-87.8*
COc1cc(OC)c(NC(=O)Nc2ccc(-c3nc(-c4ccccc4)co3)cc2)cc1Cl,-85.0*
Cn1nnc2c1C(COCc1ccccc1)CN(C(=O)C(C)(C)C)C2 (stereo not given),-8.9
FC(F)(F)c1ccc(-c2nnc(-c3ccc4nccnc4c3)o2)cc1,-49.1
Cc1ccc(S(=O)(=O)N2CC[C@H]3[C@H](CC2)S(=O)(=O)CCN3CC(C)C)cc1,1.9
CC(=O)NCCC1CCCCN1C(=O)C(=O)Nc1ccccc1Cl (stereo not given),4.0
Cc1ccccc1NC(=O)c1nnn(Cc2nc(-c3ccccc3)oc2C)c1C,28.7
Cc1c2oc3c(C)ccc(C(=O)N[C@@H]4C(=O)N[C@H](C(C)C)C(=O)N5CCC[C@H]5C(=O)N(C)CC(=O)N(C)[C@@H](C(C)C)C(=O)O[C@@H]4C)c3nc-2c(C(=O)N[C@@H]2C(=O)N[C@H](C(C)C)C(=O)N3CCC[C@H]3C(=O)N(C)CC(=O)N(C)[C@@H](C(C)C)C(=O)O[C@@H]2C)c(N)c1=O,-81.8*
Cn1cnc(S(=O)(=O)NC2CCC3(CCC(=O)N3)CC2)c1 (stereo not given),0.9
CC(C)(C)NC[C@H](O)COc1ccccc1C1CCCC1,16.3
Cc1ccc2c(C)c(C(=O)N3CCC4(CN(C)C(=O)O4)C3)oc2c1 (stereo not given),3.7
CCOCc1nn(C)c2c1CN(C(=O)c1ccc[nH]1)CC2,-7.0
CC(=O)OCC(=O)[C@H]1CC[C@H]2[C@@H]3CCC4=CC(=O)CC[C@]4(C)[C@H]3CC[C@]12C,-81.9*!
Cc1nc(-c2ccc(Cl)cc2)sc1-c1csc(-c2ccc(Cl)cc2)n1,-15.0
CCOc1ccc2nc(NS(=O)(=O)c3ccc(NC(C)=O)cc3)sc2c1,4.9
O=S1(=O)CCN(Cc2ccc(NS(=O)(=O)c3ccc(Cl)cc3)cc2)CC1,-92.1*
Cc1onc(-c2ccccc2)c1C(=O)Nc1cccnc1,23.5
COCCn1cnc(-c2cc(C(=O)Cc3cccnc3)c3ccccn23)c1,-12.8
Cc1ncc(CO)c(CN2CCC(C(O)c3cccs3)CC2)c1O (stereo not given),-0.7
CCOC(=O)c1cc(NC(=O)c2ccc(F)c(Cl)c2)ccc1Oc1cncc(Cl)c1,-89.6*
SMILES,Tg IFNy HTS
COc1ccc(-c2ccccc2)cc1NCc1cc2cc(OC)c(OC)cc2[nH]c1=O,2.1
Cc1ccc(NC(=O)Cn2ncc3c(N4CCCC4)ncnc32)c(C)c1,-46.7
COc1cccc(CC(=O)N2CCC3(CC2)Nc2cc(OC)ccc2-n2cccc23)c1,-33.7
O=C(Nc1ccc2c(c1)CN(Cc1ccccc1)C2)c1cnc(N2CCOCC2)nc1,-95.5*
Cc1ccc(OCCNC(=O)c2ccc(C(C)(C)C)cc2)cc1C,10.5
COc1cccc(NC(=O)Nc2ccc3c(c2)C(=O)N(C)C[C@@H](OC)[C@H](C)CN[C@@H](C)CO3)c1,-34.1
Cc1cc(Nc2ccccn2)cc(C2CCCN(S(=O)(=O)c3ccc(F)cc3)C2)n1 (stereo not given),-65.4
O=S(=O)(Nc1ccccc1N1CCOCC1)c1cccc2nonc12,-44.5
CC(C)n1nccc1C(=O)N1CCN(S(=O)(=O)c2ccc(F)c(F)c2)CC1,40.6
CCN(CCCNC(=O)C1=C(C)C(=O)OC12CCN(S(C)(=O)=O)CC2)Cc1ccccc1,-1.4
O=C(O)CCNC(=O)c1ccccc1,11.2
CCOCC1CN(C(=O)C2=CCCC2)Cc2cnn(CC)c21 (stereo not given),-6.1
CCS(=O)(=O)N1CCc2ncnc(-c3ccsc3)c2CC1,-7.0
CCOc1ccccc1-c1nc(Cn2nnc(C(=O)Nc3ccc(C)cc3Br)c2C)c(C)o1,31.9
Cc1ccc(S(=O)(=O)Nc2ccc3c(c2)CCC(=O)N3C)cc1Cl,-39.3
CC1CN(CCCn2c3ccccc3c3ccccc32)CC(C)N1 (stereo not given),-4.0
COc1ccc(NC(=O)N2CCC3(CC2)Nc2cc(F)ccc2-n2cccc23)cc1,i
CS(=O)(=O)c1cnc(N2CCCCC2)nc1C1CCN(C(=O)Cc2ccsc2)CC1,-18.7
CCCCn1c(=O)cc(O)c2ccccc21,-3.4
CO[C@@H]1CN(C)C(=O)c2cc(NC(=O)c3cnccn3)ccc2OC[C@H](C)NC[C@H]1C,10.4
Cc1ccc(C(=O)N2CCC3(CC2)NC(=O)CC3c2cnn(C)c2)o1 (stereo not given),26.4
CC(c1cccc(-c2ccc[nH]c2=O)c1)N1CCCC1 (stereo not given),2.6
O=C(NCCCCc1ccccc1)c1ccccc1,-81.9*
CCOc1ccccc1-c1nc(Cn2ccn3nc(-c4cccs4)cc3c2=O)c(C)o1,-87.4*
